rTrxR1 inhibitor – inhibitors of rat thioredoxin reductase 1 | recombinant rTrxR1, NADPH fluorescence consumption, selenite substrate | Potency, µM (doses to about 114 µM), for the others: top-dose activity change, negative = inhibition, actives largely listed as inhibitors | 390,000 compounds, 1% hits | O89049 | AID 588453; note: % is set by controls: 0 for no effect and ±100 for the full control effect; nearly all actives have a fitted effect of over 65% in size
Target sequence (O89049 whole entry, looked up): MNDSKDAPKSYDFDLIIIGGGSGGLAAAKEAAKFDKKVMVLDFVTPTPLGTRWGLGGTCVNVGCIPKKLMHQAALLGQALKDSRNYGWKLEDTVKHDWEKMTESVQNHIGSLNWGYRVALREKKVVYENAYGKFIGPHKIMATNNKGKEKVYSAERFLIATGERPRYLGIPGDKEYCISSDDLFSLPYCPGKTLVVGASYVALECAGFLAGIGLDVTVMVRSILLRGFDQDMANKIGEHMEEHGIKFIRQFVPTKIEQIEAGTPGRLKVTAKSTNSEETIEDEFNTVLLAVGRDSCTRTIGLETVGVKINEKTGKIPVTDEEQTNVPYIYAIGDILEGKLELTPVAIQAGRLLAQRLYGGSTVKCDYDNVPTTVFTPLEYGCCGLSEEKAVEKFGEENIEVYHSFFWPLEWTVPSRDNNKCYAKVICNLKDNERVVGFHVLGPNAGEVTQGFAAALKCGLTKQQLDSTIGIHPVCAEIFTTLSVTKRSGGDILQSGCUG
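Rat TrxR1 (90 nM in the dispensed reagent) was pre-reduced with 400 uM NADPH for 5 min at room temperature, then incubated with compound for 15 min. After 400 uM selenite was added, NADPH fluorescence (Ex 340/Em 450 nm) was followed for 8 min.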
TrxR1 substrate – rat thioredoxin reductase 1 substrate activity | Potency, µM (doses to about 114 µM), inactives show at the top dose activity change, negative = substrate turnover | purified TrxR1 substrate turnover, NADPH consumption readout | 390,000 compounds, 0.01% hits | AID 588456; note: % is set by controls: 0 for no effect and ±100 for the full control effect; nearly all actives have a fitted effect of over 50% in size
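Rat TrxR1, dispensed at 90 nM, was prereduced with 400 uM NADPH (final) for 5 min at ~22 deg C, then incubated with compound 15 min before 400 uM selenite. A first-read NADPH fluorescence drop versus no-compound background flagged substrates.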
Vif-APOBEC3F blk – inhibitors of Vif-A3F interaction. HeLa A3F-eYFP + Vif (tagged APOBEC3F with the HIV-1 protein that degrades it), YFP fluorescence increase. Potency, µM (titrated, usually from 46.1 µM), without a hit: at the top dose activity, negative = active. 390,000 compounds, 0.2% hits. AID 602313; note: % of control where 0% means no effect; nearly all actives have a fitted effect of over 65% in size
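HeLa cells stably expressing A3F-eYFP plus Vif, plated and incubated overnight at 37 deg C, then exposed to compounds overnight at 37 deg C. Blocked degradation read as raised yellow fluorescence (Ex 488/Em 500-530).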
Vif-APOBEC3G blk – inhibitors of Vif-APOBEC3G interaction; Q9HC16; 410,000 compounds, 0.076% hits; Potency, µM (titrated, usually from 46.1 µM), for inactives: at the highest dose activity, negative = active, hits mostly inhibitors; HeLa A3G-eYFP + Vif (tagged APOBEC3G with the HIV-1 protein that degrades it), YFP fluorescence, overnight; note: % is set by controls: 0 for no effect and ±100 for the full control effect; nearly all actives have a fitted effect of over 60% in size
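Read-out is eYFP fluorescence (Ex 488/Em 500-530) from Vif-expressing HeLa A3G-eYFP cells; more signal means A3G escaped Vif-mediated degradation. Cells plated overnight, compound pinned in, incubated overnight at 37 deg C.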
VDR inhibitor – inhibitors of human vitamin D receptor | P11473 | VDR-SRC2-3 peptide fluorescence polarization, 2 h | Potency, µM, inactives show max response, negative = inhibition, usual class: inhibitors | 400,000 compounds, 0.93% hits | AID 504847; note: % is set by controls: 0 for no effect and ±100 for the full control effect
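VDR–SRC2-3 interaction, FP format. Cmpds 23 nl via pintool, brief spin, 2 h ambient incubation.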
* marks the source's active call; other numbers are inactive results; i = inactive; ? = inconclusive; nt = not tested or not shown; [ ] = another dose, or the depositor's remark. Hits are enriched below; roughly 1.8% of the tested compounds scored in any of these assays. Calls come from the whole dose curve; as a rule, active = well fitted curve in the direction sought with a large enough effect; inconclusive = small, poorly fitted or top-dose-only effect, or another doubt; inactive = no such curve, though single readings can be large; an effect the other way counts as inactive or inconclusive. Potency is the fitted concentration of half-maximal effect.

SMILES	rTrxR1 inhibitor	TrxR1 substrate	Vif-APOBEC3F blk	Vif-APOBEC3G blk	VDR inhibitor
N#CC1=C(S)N(c2ccccc2)C(c2ccc(-c3cc(Cl)ccc3Cl)o2)NC1=O (centres undefined)	?	2.2%	1.0%	2.2%	79.4µM*
CN(C)CC1CCC/C(=C\c2ccc(OC(=O)/C=C/c3ccccc3)cc2)C1=O (centres undefined)	?	-7.6%	?	0.7%	79.4µM*
Cn1cnnc1Sc1ccc(/C=C/C(=O)c2ccc(O)cc2)cc1[N+](=O)[O-]	22.4µM*	-15.3%	-0.3%	-21.9%	?
NC(=S)c1ccc[n+]([C@@H]2O[C@@H](COP(=O)([O-])OP(=O)(O)OC[C@H]3O[C@@H](n4cnc5c(N)ncnc54)[C@H](OP(=O)(O)O)[C@@H]3O)C(O)C2O)c1 (some centres undefined)	10.7%[57.1 µM]	10.6%[57.1 µM]	nt	nt	1.3%
COc1cc2c(cc1OC)CN(CCC(=O)c1ccc(Br)cc1)CC2	0.282µM*	-2.8%[57.1 µM]	1.3%	0.2%	70.8µM*
CC(=O)OC1C=C[C@]2(C)C(CC(OC(C)=O)[C@@]3(C)C4=CC(=O)OC(c5ccoc5)[C@]4(C)CCC23)C1(C)C (some centres undefined)	nt	nt	nt	nt	56.2µM*
COC(=O)c1ccc(/C=N/NC(=S)NC(C)C)cc1	14.7%	5.4%	-14.1%	-1.6%	25.1µM*
CCC(=O)N(CCC(c1ccccc1)c1ccco1)Cc1cccs1 (centres undefined)	-40.4%[57.1 µM]	9.1%[11.4 µM]	-3.3%	4.7%	?
COCCn1c(=O)cnc2cnc(OC)nc21	nt	nt	nt	nt	8.5%
Nc1nc(NCc2ccc(F)cc2)c2[nH]cnc2n1	12.8%	1.5%	nt	-3.1%	8.9%
COC(=O)C1=C(C)N(C)C(=O)/C1=C\c1ccco1	25.1µM*	-5.6%	-1.3%	-8.0%	-15.7%
O=C(O)c1ccc2c(c1)C(=O)N(CCc1c[nH]c3ccccc13)C2=O	-0.3%[57.1 µM]	2.7%[57.1 µM]	-1.7%	1.5%	-8.1%
COc1cc2c(=O)c(C(=O)c3ccc(C)c(C)c3)cn(Cc3ccccc3F)c2cc1OC	-10.0%	1.0%	-1.3%	1.4%	-0.4%
COc1cc(/C=C2\SC(=S)N(NC(=O)c3ccccc3OC)C2=O)ccc1O	-1.7%[57.1 µM]	-3.9%[57.1 µM]	22.4µM*	-3.4%	2.7%
Cc1ccc2nc3c(nc2c1C)C(O)=C3O	8.91µM*	1.6%[57.1 µM]	-7.3%	0.3%	?
CCOc1ccccc1NC(=O)c1nc2nc(C)cc(C(F)F)n2n1	12.6%[57.1 µM]	1.2%[57.1 µM]	6.0%	-5.0%	7.6%
CCOc1ccc(C(=S)NC2CCCCC2)cc1OCC	-0.9%	-4.8%	-2.3%	0.5%	39.8µM*
NNc1nc(Nc2ccc([N+](=O)[O-])cc2)nc(N2CCCCCC2)n1	9.3%	-4.7%	11.6%	0.5%	-8.7%
O=C(CSc1nc2scc(-c3ccco3)c2c(=O)n1-c1ccccc1)NCC1CCCO1 (centres undefined)	44.7µM*	-5.0%	0.8%	-2.1%	-4.8%
Cc1c(O)ccc2c1OC(C)(C)CC2	?	5.5%	nt	nt	nt
CC(=O)CCc1oc2ccc(C)cc2c1-c1ccccc1	7.3%[57.1 µM]	7.5%[57.1 µM]	-36.4%	-0.6%	1.2%
CCC(=O)Nc1cccc(C(=O)/C=C/c2ccccc2)c1	?	-10.4%	-6.5%	?	50.1µM*
Nc1c(Br)cc(/C=C2\C=Cc3ccccc32)cc1Br	-7.5%	3.9%[0.0914 µM]	nt	-9.0%	nt
Cn1c(SCC(=O)N/N=C/c2ccco2)nc2ccccc21	19.5%	-2.0%	-1.7%	-0.7%	-1.5%
Cc1cccc(C)c1NC(=O)CN(C)S(=O)(=O)c1ccc2c(c1)n(C)c(=O)c(=O)n2C	0.1%	5.1%	-8.3%	-1.1%	7.3%
SMILES	rTrxR1 inhibitor	TrxR1 substrate	Vif-APOBEC3F blk	Vif-APOBEC3G blk	VDR inhibitor
NC(=O)c1cc[n+](CC2=C(C(=O)[O-])N3C(=O)[C@@H](NC(=O)Cc4cccs4)[C@@H]3SC2)cc1	nt	nt	nt	nt	15.8µM*
OCC[N+]1(CCc2ccccc2)CCOCC1	23.3%	7.5%	nt	-0.5%	nt
c1cc2c3c(c1)CCC[N+]3(C1CCCCC1)CCC2	-17.4%	6.3%	nt	5.5%	nt
Cc1cccc(-c2nc(CS(=O)CC(=O)N3CC(C)CC(C)C3)c(C)o2)c1 (centres undefined)	39.8µM*	0.3%	-0.3%	2.5%	-18.9%
C/C(CCc1oc2ccc(Br)cc2c1-c1ccc(C)o1)=N/O	17.8µM*	4.6%	0.3%	-6.6%	-13.2%
COc1cc(O)c2c(c1)OC(c1ccc(O)cc1)CC2=O (centres undefined)	-11.3%	2.2%	-0.2%	-14.1%	50.1µM*
O=C1Nc2ccccc2C(=O)C1(Cl)Cc1ccccc1 (centres undefined)	-3.7%[57.1 µM]	18.6%[57.1 µM]	-18.6%	-4.5%	28.2µM*
Cc1ccc(-c2nc(NC(=O)CSc3ncn[nH]3)ns2)cc1	11.7%	4.1%	0.7%	0.1%	14.1µM*
COC1[C@@H](OC)C[C@H](C)[C@@H](OC)C2=CC(=O)C=C(NC(=O)/C(C)=C/C=C\[C@H](OC)[C@@H](OC(N)=O)/C(C)=C/[C@@H]1C)C2=O (some centres undefined)	nt	nt	nt	nt	79.4µM*
C1=CN2CC=Cc3cc(/C=C/c4ccnc5ccccc45)cc(c32)C1	?	7.4%[0.0914 µM]	nt	?	nt
Cc1ccccc1NC(=O)CN(C)S(=O)(=O)c1cccc2nsnc12	13.7%[57.1 µM]	-4.9%[57.1 µM]	-2.3%	-1.0%	6.3%
COC(=O)C1=C[C@@H](C(=O)OC)C2C3=C(C(=O)[C@@]2(C)NC(=O)c2ccccc2)[C@H](C)[C@@H]2C(=O)N(C)C(=O)[C@@H]2[C@@H]3C1 (some centres undefined)	6.1%	-5.0%[57.1 µM]	nt	2.3%	-29.2%
Cc1cccc(NC(=O)c2c(NC(=O)c3ccccc3)sc3c2CCCC3)c1	4.1%	12.4%[0.457 µM]	-0.3%	2.5%	79.4µM*
Cc1ccc2c(c1)/C(=C/c1ccccc1)C(=O)N2	-7.8%	-6.5%	9.2%	-21.7%	?
Cc1cc(=O)n2nc(N3CCC(C(=O)Nc4ccc(Br)c(C)c4)CC3)sc2n1	0.9%	-4.7%	0.8%	2.3%	8.5%
Cc1cccc(CNc2ncncc2-c2ccccc2Cl)c1	nt	nt	nt	nt	-19.6%
CCN(CC)C(=O)CC(c1ccc(OC)cc1)c1c(OC)cc(OC)c2c(-c3ccccc3)cc(=O)oc12 (centres undefined)	4.6%	-1.0%	nt	-5.0%	-2.7%
O=C1CCC[C@@H]2CC(NCc3ccc(Cl)c(Cl)c3)C[C@@H]3CCN1[C@H]23 (some centres undefined)	nt	nt	nt	nt	-9.0%
Cc1[nH][nH]c(=O)c1C(c1ccc(-c2ccc(Cl)c(C(=O)O)c2)o1)c1c(C)[nH][nH]c1=O	-23.3%[57.1 µM]	-16.0%[57.1 µM]	-20.7%	-7.3%	39.8µM*
Cc1nonc1NC(=O)CSc1nc2c(C)cccc2cc1C#N	9.7%	4.8%	7.94µM*	?	-2.7%
CC1=CC(C)(C)Nc2ccc(OC(=O)CN3C(=O)c4ccccc4C3=O)cc21	-8.5%	-1.7%	?	?	-10.6%
C/C=C1\COC(C(=O)NCc2ccccn2)(C(F)(F)F)C=C1C=C(C)C (centres undefined)	3.98µM*	8.8%	nt	-1.0%	?
COc1ccccc1/C=N/NC(=O)c1cccc2ccccc12	13.6%[57.1 µM]	-11.6%	-18.4%	-8.6%	79.4µM*
COc1ccc(/C=C/C(=O)NCCc2ccc(S(N)(=O)=O)cc2)cc1	8.1%	1.0%	-15.7%	1.0%	-12.5%
O=S(=O)(c1cccc(Cl)c1)N1CCN(c2nc(-c3cccs3)nc3ccccc23)CC1	-2.6%	3.3%	nt	-3.1%	-14.6%
O=C(NCc1ccccc1Cl)c1ccc2c(c1)N(Cc1ccccc1)C(=O)CS2	18.8%[57.1 µM]	-1.2%[57.1 µM]	-3.1%	-5.5%	18.2%
CC(C)(C)n1ncc2c(=O)n(Cc3ccc(C#N)c(F)c3)cnc21	-0.8%	-2.3%	nt	-0.2%	nt
CCCN1CNc2c(c(=O)[nH]c(=S)n2CCc2ccc(C)c(C)c2)C1	-6.7%	1.7%	nt	nt	?
Nc1ccccc1C=C1Cc2ccccc2C1=O	-5.5%[57.1 µM]	-7.3%	6.31µM*	?	-6.9%
CC(=O)c1sc(NCc2ccc(C)cc2)nc1C	15.7%	-6.4%	-3.0%	0.2%	23.9%
